Most compounds without a hit are left out; they make up all but 3.5% or so of the library.
TEAD-YAP inh: TEAD-YAP interaction inhibition, primary screen, TEAD-YAP interaction inhibitor project, luminescence, HEK-TIYL cells; inhibition, % at 9.12 µM; TEAD-Gal4/YAP UAS-luciferase luminescence; 1.4% of 640,000 active; in the data active = inhibition above about 32%;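 note: 0% = median of test compound wells and 100% = reference inhibitor wells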
GPR151 activ: activators of human GPR151, primary screen, cell-based, PathHunter beta-arrestin, luminescence | G-protein coupled receptor 151 (Homo sapiens), Q8TDV0 | PathHunter beta-arrestin GPR151 cells | activation, % at 11.2 µM | 1% of 650,000 active; in the data active = activation above about 4.9%;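 note: 0% = median of compound wells and 100% = cells with positive control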
MITF inh: MITF inhibitors, primary screen, biochemical, AlphaScreen, human; AlphaScreen MITF homodimerization, bead proximity signal; inhibition, % at 2.6 µM; 0.91% of 650,000 active; AID 1259374, 2018; in the data active = inhibition above about 50%;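 note: 0% = vehicle wells with protein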
FBW7 act: FBW7 E3 ligase activators, primary screen, biochemical, AlphaScreen, human | AlphaScreen FBW7–phospho-cyclin E peptide binding, activator screen | normalized activity (activation), % at 26.1 µM | 0.13% of 650,000 active; in the data active = normalized activity above about 1.9%;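 note: purified mutant Fbw7 with reduced substrate affinity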
Target sequence (Q969H0 whole entry, looked up): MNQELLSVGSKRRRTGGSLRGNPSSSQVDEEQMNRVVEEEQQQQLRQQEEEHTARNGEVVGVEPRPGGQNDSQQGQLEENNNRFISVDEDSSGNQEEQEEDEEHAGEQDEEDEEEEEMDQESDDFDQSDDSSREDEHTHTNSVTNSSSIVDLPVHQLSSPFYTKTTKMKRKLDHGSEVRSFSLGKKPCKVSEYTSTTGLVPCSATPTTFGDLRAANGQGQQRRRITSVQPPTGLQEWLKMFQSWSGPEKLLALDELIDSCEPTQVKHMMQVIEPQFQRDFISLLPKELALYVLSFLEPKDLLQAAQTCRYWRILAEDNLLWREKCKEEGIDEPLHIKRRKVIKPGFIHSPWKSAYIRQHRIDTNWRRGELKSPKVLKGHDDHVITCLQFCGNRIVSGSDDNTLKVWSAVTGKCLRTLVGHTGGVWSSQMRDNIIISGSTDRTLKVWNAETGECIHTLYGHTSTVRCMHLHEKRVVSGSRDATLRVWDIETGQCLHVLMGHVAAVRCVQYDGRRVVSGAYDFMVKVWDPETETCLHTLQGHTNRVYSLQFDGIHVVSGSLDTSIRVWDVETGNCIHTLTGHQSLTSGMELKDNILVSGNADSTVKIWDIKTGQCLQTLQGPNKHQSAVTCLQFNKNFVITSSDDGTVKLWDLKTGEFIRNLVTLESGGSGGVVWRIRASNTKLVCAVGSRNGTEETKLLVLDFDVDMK
* marks the source's active call; other numbers are inactive results.

SMILES	TEAD-YAP inh	GPR151 activ	MITF inh	FBW7 act
O=C(O)CCCN1C(=O)/C(=C\c2ccccc2)SC1=S	24.9	-1.1	18.0	0.6
CCN1CCN(c2ncc3c(n2)CC(c2cc(OC)c(OC)c(OC)c2)CC3=O)CC1 (configuration not stated)	47.0*	0.3	-6.9	0.1
CCOC(=O)C1CSCCN1C(=O)COn1ccc2ccc(S(C)(=O)=O)cc21 (configuration not stated)	4.7	-1.1	15.6	0.1
O=C(CCc1nnc2n(Cc3ccc(F)cc3)c(=O)c3ccccc3n12)Nc1ccccc1	-3.3	-0.8	3.6	0.1
COc1ccccc1NC(=O)C1=C(C)NC(SCC(=O)c2ccc(Cl)cc2)=C(C#N)C1c1ccccc1Cl (configuration not stated)	-0.2	0.2	-3.2	0.0
Cn1c(NC(=O)c2ccccc2I)cc(=O)n(C)c1=O	3.0	0.0	-0.5	0.0
COc1ccc(CCn2c(C)c3c(=O)n(-c4nc5ccccc5s4)[nH]c3cc2=O)cc1	2.4	1.3	25.1	-0.1
Cc1ccc(C)n1-c1cc(Cl)ccc1C(=O)O	-0.3	1.7	81.4*	-1.1
COc1cccc(-n2c(SCC(=O)Nc3ccc(C(C)C)cc3)nc3n[nH]c(C)c3c2=N)c1	36.9*	-1.1	-0.9	0.1
Cc1nc2ccccc2nc1CN1CCC2(CC1)CC2C(=O)N(C)Cc1cscn1 (configuration not stated)	7.4	0.0	15.6	0.1
Cc1ccc(CNc2nc(CN(C)C3CCOC3)nc3ccccc23)cc1 (configuration not stated)	11.3	-0.7	9.7	-0.3
Cc1ccccc1C(=O)NCCN1CCn2cc(OCc3ccccc3)c(=O)cc2C1=O	1.8	2.2	7.6	0.1
O=C(OCc1cccc([N+](=O)[O-])c1)c1ccc(I)cc1	-7.0	-0.5	-6.7	0.0
O=C(CC1C(=O)NCCN1C1Cc2ccccc2C1)NCCc1cccs1 (configuration not stated)	3.5	2.4	-9.9	-0.1
COc1cc(OC)cc(C(=O)Nc2ccc(N3CCN(C(=O)C(C)C)CC3)cc2)c1	47.4*	-1.1	-1.8	-0.4
O=C(Nc1ccc([N+](=O)[O-])cc1[N+](=O)[O-])C(F)(F)F	0.8	0.3	-3.7	0.3
CCOC(=O)C1=C(c2ccccc2)S/C(=C2/C(=S)C(C)(C)N(C(=O)C(F)(F)F)c3ccc(OCC)cc32)S1	4.5	-0.7	10.7	-0.1
CCc1ccc(C(Nc2ccccn2)c2ccc3cccnc3c2O)cc1 (configuration not stated)	84.0*	0.7	27.7	-1.1
CSc1ncccc1C(=O)NCC1Cc2cc(-c3nc(C)cnc3C)ccc2O1 (configuration not stated)	-2.5	-0.7	2.2	0.1
O=C(N/N=C/c1ccc(O)c(O)c1O)c1cccs1	-44.3	-3.1	54.0*	-0.7
Cc1ccccc1C(=O)/C=c1\[nH]c(=O)/c(=C\c2cccc(O)c2)s1	56.9*	0.3	4.0	-0.2
CC(=O)N1CCSc2cc(S(=O)(=O)N3CCC(Cc4ccccc4)CC3)ccc21	54.5*	0.8	12.5	0.8
CC(=O)Nc1nnc(-c2cccc([N+](=O)[O-])c2)s1	17.9	-2.3	13.9	0.4
NC(=O)c1ccc(-c2nc(NC3CC3)c3ncn(-c4ccccc4)c3n2)cc1	35.6*	-3.2	22.8	0.3
O=C(N/N=C\c1c(O)ccc2ccccc12)c1ccccc1O	80.8*	1.3	31.8	-0.1
SMILES	TEAD-YAP inh	GPR151 activ	MITF inh	FBW7 act
COc1cc(N2CCOCC2)ccc1Nc1cc(Nc2ccccc2NC(C)=O)c(C(F)(F)F)cn1	45.5*	-0.8	-6.8	-0.1
COc1cc(/C=C2\N=C(c3ccccc3)NNC2=O)cc(OC)c1OC	49.1*	-0.3	-1.9	0.0
O=C(CSCc1ccc(Cc2ccc(CSCC(=O)Nc3ccccc3)cc2)cc1)Nc1ccccc1	35.2*	-1.3	11.5	0.4
Cc1ccc(-c2nnn(CC(=O)N(CC(=O)NC(C)(C)C)c3ccccc3)n2)o1	13.5	0.5	2.5	-0.1
COc1ccc(C(=O)/C=C\Nc2cccc(C(=O)O)c2)cc1	40.7*	-6.4	1.1	0.1
CSC(Nc1ccc(Br)cc1)=C(C#N)C#N	38.1*	0.5	-0.6	0.0
CCCNc1ccc2ncc(-c3cccc(NC(C)=O)c3)n2n1	56.0*	0.5	6.3	0.7
O=c1[nH]c2nonc2nc1Nc1ccccc1F	72.7*	-1.7	5.6	-0.2
OC(c1ccccc1)c1ccccn1 (configuration not stated)	8.4	1.6	6.4	0.0
COc1ccccc1C(=O)Nc1cc(C(=O)c2ccccc2)ccc1N1CCOCC1	14.4	-1.7	15.1	0.1
COc1cc(OC)cc(C(=O)Nc2ccc(NC(=O)c3cc(OC)cc(OC)c3)cc2)c1	42.7*	0.6	0.9	-0.1
COc1ccc(-c2c[n+]3c(n2-c2c(C)n(C)n(-c4ccccc4)c2=O)CCCCC3)cc1	3.6	-0.1	-1.2	-0.1
COCCNC(=O)/C(=C\c1ccc(N(C)C)cc1)NC(=O)c1ccc(C)cc1	-7.9	-0.3	11.7	0.3
COc1ccc(CCNCc2ccc(N3CCOCC3)cc2)cc1	1.7	2.7	53.2*	0.1
CCOc1cccc2cc(C(=O)Nc3cccc(-c4ccc(OC)nn4)c3)c(=O)oc12	3.0	0.2	16.1	0.5
OCCCNc1ccc2ncc(-c3ccc(Oc4ccccc4)cc3)n2n1	49.5*	1.2	9.7	0.1
CN(C)c1ccc(/C=N/Nc2nc3ccccc3o2)cc1	55.1*	-4.1	12.7	-0.2
COC(=O)c1ccc2c(c1)NC(=O)C(N(C)C1CCCCC1)S2 (configuration not stated)	2.5	0.9	2.4	-0.2
Cc1ccc(O)c(C2=Nc3ccccc3N=C(c3cccc(Br)c3)C2)c1	-77.0	0.2	-6.6	-0.1
COc1ccc(CC(=O)Nc2cc(-c3cnn(C)c3)ccn2)cc1	43.4*	-0.5	-5.7	0.1
c1ccc(-c2nc(NC3CC3)cc(-c3cccnc3)n2)nc1	43.6*	0.9	-152.4	0.3
Cc1nc(NCCNC(=O)COc2ccccc2)c2c3c(sc2n1)CCCC3	45.4*	-0.1	2.0	0.1
Cc1ccc(-n2ncc3c(N4CCOCC4)ncnc32)cc1C	78.7*	-7.0	9.7	0.1
c1ccc(Nc2nc(Nc3ccccc3)nc(Oc3ccccc3)n2)cc1	7.3	0.0	11.9	0.2
CC(C)(C)CN1CCc2nnc(CCc3ccccc3)n2CC1	-4.8	1.7	6.3	0.0
SMILES	TEAD-YAP inh	GPR151 activ	MITF inh	FBW7 act
CCn1c2ccccc2c2cc(/C=C(\C#N)c3nn(CCO)c(N)c3C#N)ccc21	48.5*	-0.1	-0.3	-0.2
Fc1ccc(Nc2nc3nonc3n3nnnc23)cc1	45.6*	-6.1	6.1	0.0
C(=N\Nc1nncc2ccccc12)/c1ccc2c(c1)OCCO2	97.6*	-7.6	1.5	-0.2
CCCS(=O)(=O)N1CC(=O)N(c2ccccc2CC)C(C)(C(=O)NC2CCCCC2)C1 (configuration not stated)	-0.7	-0.2	7.8	0.1
O=C(NCc1ccccc1)c1cc(S(=O)(=O)N2CCOCC2)c(Cl)cc1Cl	6.3	-1.3	-0.2	-0.1
CC(C)CCN1C(=O)c2cccc3c(N)ccc(c23)C1=O	-62.5	0.3	4.8	2.1*
